# Calls of active or inactive are those of the source. No rule for the calls is given here.
# Test system: Potassium Channel [KATP]
# Assay: off-target binding and CYP450 inhibition panel, profiling panel, selectivity assay for S1P4 antagonist project, biochemical, Ricerca HitProfilingScreen (AID 489017)
# Conditions: Ricerca receptor/enzyme binding panel plus CYP450, at 10 µM, hits give high values
structure (smiles),measurement,value
CCc1cccc(CC)c1NC(=O)c1ccc(-c2cc(Cl)ccc2Cl)o1,inhibition,14% (inactive)
